# About 83,000 compounds went through this panel and 20% of them were active in at least one assay; those are over-represented in the sample as a whole.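 How to read the values: 0–100, growth inhibition (40 = 60% inhibited); 0, no net growth; -100 to 0, cell death (-40 = 40% of starting cells died; -100 = all dead).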 Calls of active or inactive are those of the source. How the source made its calls: active means growth percent below 10; inactive means the rest.
# Test system: OVCAR-3 ovarian
# Test: NCI-60 one-dose screen, 48 h (100 = growth as untreated, 0 = no growth, -100 = all killed)
# Conditions: 10 µM unless noted
row,Structure (SMILES),growth
1,Brc1ccc(-c2nc3ccccc3s2)cc1,99% (inactive)
2,c1cc[c]([Bi]([c]2ccccc2)[c]2ccccc2)cc1,105% (inactive)
3,O=C1/C(=N\c2cc(=O)[nH]n2S(=O)(=O)c2ccccc2)Nc2ccccc21,104% (inactive)
4,COc1ccc(/C=C/C(=O)/C=C/c2cc3ccccc3[nH]c2=O)cc1,32% (inactive)
5,C/C=C/C/C=C/[C@H](C)C[C@H](O)[C@@H]1C[C@@H]2O[C@H]2/C=C/[C@@H]2OC(C)(C)O[C@H]2/C=C/C[C@H](C)CC(=O)O1,21.5% (inactive)
6,COC1(OC)N=C(N)C2(C#N)C3(C(=O)Nc4ccccc43)C12C#N (configuration not stated),84% (inactive)
7,C/C=C/C/C=C/[C@H](C)C[C@H](O)[C@@H]1C[C@@H]2O[C@H]2/C=C/[C@H](O)[C@@H](O)/C=C/C[C@H](C)CC(=O)O1,84.9% (inactive)
8,COc1cc(-c2nc3c(c(C)nc4c3nnn4-c3ccccc3)c(=O)o2)cc(OC)c1OC,116% (inactive)
9,CCC(C)C1NC(=O)C(CC(C)C)NC(=O)C(C)NC(=O)C(C(C)C)NC(=O)C(CCCCN)NC(=O)C(CC(C)C)NC(=O)C(C(C)C)NC(=O)[C@H](C)NC(=O)C(C(C)CC)NC(=O)C(CCCN=C(N)N)NC(=O)C(CCCCN)NC(=O)C(CCCN=C(N)N)NC(=O)C(CCCCN)NC(=O)C([C@H](C)CC)NC(=O)C(CCCCN)NC1=O (some centres not stated),8.18% (active)
10,COc1ccc(-c2nc(SCC(C)C)nc(Nc3ccc(C(=O)O)cc3)c2C#N)cc1,86.6% (inactive)
11,O=S(=O)(O)CCI,114% (inactive)
12,Nc1nc2c(c3cnccc13)C(c1cccc(Cl)c1)Cc1cnccc1-2 (configuration not stated),10.1% (inactive)
13,Oc1ccccc1\C=N/N=C/C=C/c1ccccc1,96.3% (inactive)
14,COC(=O)c1ccc2[nH]c(O)c(C(=Nc3ccc(N(C)C(=O)CN4CCN(C)CC4)cc3)c3ccc(N)cc3)c2c1,96.2% (inactive)
15,CC(C)OC(=O)c1ccc2n1CCCc1cnc(Nc3ccccc3)nc1-2,84.7% (inactive)
16,CC(=O)Nc1ccc(C(=O)/C=C/c2ccc(N(C)C)cc2)cc1,105% (inactive)
17,CCOC(=O)C1=C(c2ccccc2)NC(=O)NC1CN1C(=O)c2ccccc2C1=O (configuration not stated),111% (inactive)
18,CC/C(=N\Nc1nc2ccccc2n1C)c1ccccn1,25.8% (inactive)
19,CCCCCCC(C)N(CC(C)(C)O)C(=O)c1ccc([N+](=O)[O-])cc1 (configuration not stated),113% (inactive)

row,Structure (SMILES),growth
1,O=C1C(=O)c2ccccc2C(O)=C1CCCc1ccc(Oc2ccccc2)cc1,49.4% (inactive)
2,C=C[C@]1(C)C=C2C(=O)[C@@]3(O)OC[C@@]4(CCCC(C)(C)C43O)C2(O)C(O)C1 (some centres not stated),16.3% (inactive)
3,COc1ccc(/C=C2\CCCC3=C2N=C2SC=NN2C3c2ccc(OC)c(OC)c2)cc1OC (configuration not stated),37.8% (inactive)
4,CC(C)(C)c1ccc(OCCOC(=O)CBr)cc1,101% (inactive)
5,c1cc(C2CCCCC2)ccc1OCCCCCCN1CCNCC1,40.5% (inactive)
6,CCOC(=O)c1c2c(cn1Cc1ccccc1)-c1oncc1CC2,103% (inactive)
7,C/C(=N\Nc1cccc(Cl)n1)c1ccccn1,26.7% (inactive)
8,CC(=O)c1ccc2c(c1)c1ccccc1n2C,108% (inactive)
9,CCCCN(CCCC)CCCNc1c2c(nc3ccc(Cl)cc13)CCCC2,88.9% (inactive)
10,COc1ccc(Cn2cc3c(c2)-c2oncc2CC3)cc1OC,-27.4% (active)
11,C/C(=N\Nc1ccc(Cl)cn1)c1ccccn1,20.5% (inactive)
12,NC(=O)c1c(Nc2ccccc2)nn2cc(-c3nc4ccccc4s3)c(N)nc12,107% (inactive)
13,COC(=O)c1ccc2[nH]c(O)c(C(=Nc3ccc(N(C)C(=O)CN4CCN(C)CC4)cc3)c3cccc(OC)c3)c2c1,10.5% (inactive)
14,Cc1nc2c(nnn2-c2ccccc2)c2nc(-c3ccc(Cl)cc3)oc(=O)c12,118% (inactive)
15,Clc1ccc(N/N=C(/c2ccccc2)c2ccccn2)nc1,40.7% (inactive)
16,COc1ccc(-c2nnc(SCC(=O)Nc3ccc(C(=O)/C=C/c4cc(OC)c(OC)c(OC)c4)cc3)n2-c2ccccc2)cc1OC,-37% [100 µM] (active)
17,CCc1ccc(C(=Nc2ccc(N(C)C(=O)CN3CCN(C)CC3)cc2)c2c(O)[nH]c3ccc(C(=O)OC)cc23)cc1,-69.9% (active)
18,Cc1ccc(C(C)C)c(OCc2ccc(C(=O)N/N=C/c3cccc(O)c3O)cc2)c1,20.4% (inactive)
